Bioassay records from PubChem.
Most compounds without a hit are left out; they make up all but 5.4% or so of the library.
CtBP-E1A blk: qHTS Assay for Inhibitors of the CtBP/E1A Interaction; CtBP / adenovirus E1A interaction (AlphaScreen); AlphaScreen GST-E1A/His-CtBP binding, 1536-well; stronger effect = lower value; activity change, % (test concentration not listed); 0.49% of 340,000 active; AID 651724, 2012; in the data active means activity change below about -65%; inconclusive means mostly about -30% to -63%
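Steps: dispense buffer (Tris pH 8.0, NaCl 300 mM, TCEP 1 mM, BSA, Tween 20); add 5X protein mix (GST-E1A, His-CtBP, 125 nM each); pin 23 nL compound; 2 h at 37 °C, dark; add 5X beads (50 ug/mL); 1 h; read.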
Six1-Eya2 blk: qHTS Assay for Inhibitors of the Six1/Eya2 Interaction | Homeobox protein SIX1 (Homo sapiens) + Protein phosphatase EYA2 (Homo sapiens), … | AlphaScreen GST-Six1/His-Eya2 binding, biochemical; stronger effect = lower value | activity change, % (test concentration not listed) | 0.56% of 360,000 active; in the data active means activity change below about -65%; inconclusive means mostly about -30% to -63%
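Homogeneous AlphaScreen proximity assay pairing GST-Six1 with His-tagged Eya2 (added as 5X mix: 250 nM and 500 nM) in 50 mM Tris pH 8.0, 300 mM NaCl, 1 mM TCEP. Glutathione donor and nickel acceptor beads; 1 h, 37 °C, dark.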
Gal4-VP16 FLuc: VP16 counterscreen qHTS for inhibitors of ROR gamma transcriptional activity; Drosophila S2 Gal4-VP16 UAS-luciferase, luminescence, 20 h; Potency, µM (series often up to 53.6 µM), hits mostly inhibitors; 3.5% of 310,000 active; AID 2546, 2010;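 further: Gal4-VP16 expression switched on by copper sulfate through the metallothionein promoter; nearly all actives have a fitted effect of over 50% in size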
p53 reactivator: qHTS assay for re-activators of p53 using a Luc reporter. Potency, µM (titrated, usually from 92.2 µM), hits mostly activators. AID 504706, 2011. 0.063% of 320,000 active. H1299 p53-A138V BP100-luciferase reporter, luminescence, 24 h; further: nearly all actives have a fitted effect of over 45% in size
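H1299 (p53-null), stable ts p53-A138V + BP100-Luc; 1000 cells/well, Opti-MEM/10% FBS; cpd 4 pt, 1:5; 24 h, 37 deg C, 5% CO2; detection reagent 10 min RT; luminescence.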
RORgamma inh: qHTS for inhibitors of ROR gamma transcriptional activity. Nuclear receptor ROR-gamma (Mus musculus), P51450. Drosophila S2 Gal4-RORgamma UAS-luciferase reporter, 20 h. Potency, µM (highest dose often 53.6 µM), usual class: inhibitors. 5.4% of 310,000 active; further: nearly all actives have a fitted effect of over 60% in size
Target sequence (P51450 whole entry, looked up, the tested form may be a part): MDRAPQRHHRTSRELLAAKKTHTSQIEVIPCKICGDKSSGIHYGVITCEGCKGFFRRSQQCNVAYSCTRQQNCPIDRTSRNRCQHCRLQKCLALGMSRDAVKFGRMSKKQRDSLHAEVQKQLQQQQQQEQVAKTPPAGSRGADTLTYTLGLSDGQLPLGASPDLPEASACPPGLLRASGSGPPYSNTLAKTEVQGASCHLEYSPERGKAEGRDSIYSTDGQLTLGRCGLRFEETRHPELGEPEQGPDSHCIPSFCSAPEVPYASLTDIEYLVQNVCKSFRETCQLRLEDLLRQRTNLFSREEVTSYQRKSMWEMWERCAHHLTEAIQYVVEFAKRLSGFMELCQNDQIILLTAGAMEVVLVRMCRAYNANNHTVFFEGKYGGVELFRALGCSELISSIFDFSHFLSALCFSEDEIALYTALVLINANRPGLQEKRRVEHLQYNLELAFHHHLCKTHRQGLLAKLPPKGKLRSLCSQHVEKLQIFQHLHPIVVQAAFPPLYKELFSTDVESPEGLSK
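In this cell-based reporter format, copper sulfate (700 uM final) drives Gal4–ROR gamma fusion expression from a metallothionein promoter in Drosophila Schneider cells; compounds preincubated 1 hr, reporter read after 20 hr at ambient temperature.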
Large screens that a line does not name were inactive. Unless noted, the call rests on the fitted dose curve; in most records, active means well fitted curve in the direction sought with a large enough effect; inconclusive means small, poorly fitted or top-dose-only effect, or another doubt; inactive means no such curve, though single readings can be large; an effect the other way counts as inactive or inconclusive.

CC1(C)Cc2c(cnn2-c2ccc(F)cc2)C(NC(=O)C2CCC2)C1 (configuration not stated)	none
O=C(C[n+]1ccccc1)N/N=C/c1ccc(Cl)c(Cl)c1	none
O=C(Nc1ccccc1C(=O)Nc1ccccc1C(=O)O)c1ccccc1	CtBP-E1A blk -67, Six1-Eya2 blk -81
CC(=O)Nc1ccc(NC(=O)CSc2nnc(-c3ccco3)o2)cc1	none
COc1ccc(C)cc1NS(=O)(=O)c1ccc2c(c1)NC(=O)C(C)S2 (configuration not stated)	Gal4-VP16 FLuc inconclusive
CCCC(=O)N/C(N)=N/c1nc(C)c2cc(C)ccc2n1	none
O=C(NC(=S)Nc1cc(C(F)(F)F)ccc1Cl)c1ccccc1	Gal4-VP16 FLuc inconclusive, RORgamma inh 2.5µM
O=C(NNc1nc(-c2ccccc2)c2cc(Br)ccc2n1)c1ccc(S(=O)(=O)N2CCOCC2)cc1	Gal4-VP16 FLuc 13µM, RORgamma inh 7.9µM
O=C(Nc1ccccc1C(=O)O)c1ccc(NC(=O)C2CC2)cc1	CtBP-E1A blk inconclusive, Six1-Eya2 blk -81
COc1cc(SC)ccc1C(=O)Nc1ncc(C)s1	Gal4-VP16 FLuc inconclusive, RORgamma inh 2.5µM (no result: CtBP-E1A blk)
CCC(=O)N1CCN(c2ccc(NC(=S)NC(=O)c3ccc(OC)c([N+](=O)[O-])c3)cc2)CC1	Gal4-VP16 FLuc 5µM, RORgamma inh 7.1µM
Cc1ccc(/C=N/Nc2nncn2N)cc1	Gal4-VP16 FLuc 13µM, RORgamma inh inconclusive
O=S(=O)(c1ccc(N2CCN(c3ccc(F)cc3)CC2)cc1)N1CCCC1	none
c1ccc2[nH]c(-c3ccncc3)nc2c1	none
O=C(COc1ccc(Cl)cc1)NN=C1CCCCCCC1	RORgamma inh 8.9µM
COc1ccc2c(/C=N/Nc3ccc(C(=O)O)cc3)c[nH]c2c1	Gal4-VP16 FLuc 5.01µM, RORgamma inh inconclusive
Cc1onc(-c2c(F)cccc2Cl)c1C(=O)Nc1nccs1	Gal4-VP16 FLuc inconclusive, RORgamma inh 13µM
S=C(NC1CC1)NC1CCCc2ccccc21 (configuration not stated)	Six1-Eya2 blk inconclusive, Gal4-VP16 FLuc inconclusive, RORgamma inh 2.2µM (no result: CtBP-E1A blk)
COc1ccc(Cl)c2c1[nH]c1nc(SCc3cccnc3)nnc12	none
Cc1nn(Cc2c(F)c(F)c(F)c(F)c2F)c(C)c1NC(=O)c1nn(C)c(C)c1Br	none
CN(CC(=O)Nc1ccc(F)cc1)C(=O)c1ccc(OCc2cn3ccccc3n2)cc1	p53 reactivator inconclusive (no result: Gal4-VP16 FLuc, RORgamma inh)
CN(CC(=O)Nc1ccccc1Sc1ccccc1)Cc1nc2ccccc2c(=O)[nH]1	Gal4-VP16 FLuc 3.5µM, RORgamma inh 0.45µM
COC(=O)C(NC(=O)COc1ccccc1)(Nc1nc2c(s1)CCCC2)C(F)(F)F (configuration not stated)	Gal4-VP16 FLuc 20µM, p53 reactivator inconclusive, RORgamma inh inconclusive
COc1ccc(N2CCN(C(=S)Nc3ccccc3)CC2)cc1	Gal4-VP16 FLuc inconclusive, RORgamma inh 13µM
CNC(=O)N(O)C1N(/N=C/c2cc(Br)ccc2O)C(=S)SC1(C)C (configuration not stated)	Six1-Eya2 blk inconclusive, Gal4-VP16 FLuc inconclusive, RORgamma inh 16µM (no result: CtBP-E1A blk)
CS(=O)(=O)c1sc(C#N)c2c1C(=O)CC(c1ccccc1)C2 (configuration not stated)	Gal4-VP16 FLuc 4.5µM, RORgamma inh 4.5µM
NC(=S)N/N=C1\CC(n2nnn(-c3cccc(Cl)c3)c2=S)C2COC1O2 (configuration not stated)	Gal4-VP16 FLuc inconclusive, RORgamma inh 3.98µM
Cc1c(N)cccc1-c1nc2ccccc2[nH]1	Gal4-VP16 FLuc inconclusive, RORgamma inh 11µM
CC(C)n1c(CN(C)Cc2ccccc2)nc2c1c(=O)n(C)c(=O)n2C	Gal4-VP16 FLuc 1.3µM, RORgamma inh inconclusive
NC(=S)N/N=C/c1ncc(C(F)(F)F)cc1Cl	CtBP-E1A blk -85.0, Six1-Eya2 blk -84.8, Gal4-VP16 FLuc 0.501µM, RORgamma inh 0.631µM
COc1ccccc1NC(=O)CCS(=O)(=O)c1ccc2c(c1)NC(=O)C(C)S2 (configuration not stated)	none (no result: CtBP-E1A blk)
CNC(=O)NC1CCCc2ccccc21 (configuration not stated)	RORgamma inh inconclusive
C=CCn1c(-c2cc(OC)cc(OC)c2)n[nH]c1=S	Gal4-VP16 FLuc inconclusive, RORgamma inh inconclusive
Cc1cccc(N2C(=O)CC(Sc3nc(-c4ccccc4)c4cc(Cl)ccc4n3)C2=O)c1 (configuration not stated)	Gal4-VP16 FLuc inconclusive, RORgamma inh 2.82µM
CC(=O)c1ccc(N2CCN(C(=S)Nc3ccc(Oc4ccccc4)cc3)CC2)cc1	Gal4-VP16 FLuc 4.5µM, RORgamma inh 3.2µM
CCS(=O)(=O)c1ncc(Cl)c(C(=O)Nc2ccc(S(=O)(=O)N(C)c3ccccc3)cc2)n1	Gal4-VP16 FLuc 2.82µM, RORgamma inh 2.82µM
COC(=O)C[C@H]1CC[C@@H](NS(=O)(=O)c2ccc(C)cc2)[C@@H](CO)O1	none (no result: Gal4-VP16 FLuc, p53 reactivator, RORgamma inh)
